# An excerpt weighted towards active compounds, which were near 18% of everything screened.
# TDP1 cell CPT: DT40-hTDP1 cell growth loss with CPT; chicken DT40 Tdp1-/-;hTDP1 cells + 20 nM CPT, ATP luminescence, 48 h; Potency, µM (series often up to 46.2 µM), without a hit: at the top dose activity change, negative = growth inhibition, actives largely listed as inhibitors; 420,000 compounds, 12% hits; AID 686979; also: potency is read from the fitted curve at half-maximal effect; nearly all actives have a fitted effect of over 55% in size
#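 Chicken DT40 Tdp1-/- cells complemented with human TDP1, 400 cells/well, exposed to compounds plus 20 nM camptothecin for at least 48 h at 37 C; viability read as ATP content by CellTiter-Glo luminescence.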
# RORg inh: ROR gamma (mouse) transcription inhibition; P51450; Potency, µM (doses to about 53.6 µM), for the others: at the top dose activity change, negative = inhibition, most hits filed as inhibitors; 310,000 compounds, 5.4% hits; Drosophila S2 Gal4-RORgamma UAS-luciferase reporter, 20 h; also: potency is read from the fitted curve at half-maximal effect; nearly all actives have a fitted effect of over 60% in size
# Target sequence (P51450 whole entry, looked up, the tested form may be a part): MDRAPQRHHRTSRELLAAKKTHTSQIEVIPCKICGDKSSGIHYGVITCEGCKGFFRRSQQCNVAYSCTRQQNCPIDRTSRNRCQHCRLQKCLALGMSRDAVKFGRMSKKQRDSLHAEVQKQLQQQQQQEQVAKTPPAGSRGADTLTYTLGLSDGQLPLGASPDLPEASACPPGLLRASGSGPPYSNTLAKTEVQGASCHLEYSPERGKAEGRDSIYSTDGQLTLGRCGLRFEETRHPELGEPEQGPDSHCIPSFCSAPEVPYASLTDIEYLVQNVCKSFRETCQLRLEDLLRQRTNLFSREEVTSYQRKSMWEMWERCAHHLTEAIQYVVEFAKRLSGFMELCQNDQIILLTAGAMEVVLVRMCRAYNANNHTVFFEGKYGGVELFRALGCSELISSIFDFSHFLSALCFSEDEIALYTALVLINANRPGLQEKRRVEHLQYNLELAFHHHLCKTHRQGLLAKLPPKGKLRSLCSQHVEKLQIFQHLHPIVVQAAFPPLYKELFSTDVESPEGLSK
#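 Luciferase reporter read in Schneider cells carrying Gal4-RORγ (mouse) and UAS-Photinus luciferase; cells given compound 1 h before 700 uM copper sulfate induction, then incubated 20 h at ambient temperature.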
# VP16 counter: Gal4-VP16 reporter inhibition counter-screen; Drosophila S2 Gal4-VP16 UAS-luciferase, luminescence, 20 h; Potency, µM (doses to about 53.6 µM), inactives show at the highest dose activity, negative = inhibition, most hits filed as inhibitors; 310,000 compounds, 3.5% hits; AID 2546;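 also: Gal4-VP16 expression switched on by copper sulfate through the metallothionein promoter; potency is read from the fitted curve at half-maximal effect; nearly all actives have a fitted effect of over 50% in size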
# DT40 TDP1 no CPT: qHTS for Inhibitors of human tyrosyl-DNA phosphodiesterase 1 (TDP1): qHTS in cells in absence of CPT; DT40 Tdp1-/- hTDP1 cells, no CPT, ATP luminescence, 48 h; Potency, µM (series often up to 46.2 µM), for inactives: at the highest dose activity change, negative = growth inhibition, hits mostly inhibitors; 420,000 compounds, 15% hits; also: potency is read from the fitted curve at half-maximal effect; nearly all actives have a fitted effect of over 55% in size
#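 Luminescent ATP content (CellTiter-Glo) served as the growth readout. Knockout chicken DT40 cells expressing human TDP1 were exposed to compounds without camptothecin for a minimum 48 hr at 37 °C.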
# IL1B secr inh: inhibitors of inflammasome signaling (IL-1 beta secretion) | 360,000 compounds, 4.7% hits | AID 743279 | activity change, % at 57.5 µM | THP-1 LPS/ATP IL-1B secretion, AlphaLISA, 16 h; hits give low values; in the data active = activity change below about -50%; inconclusive = mostly about -30% to -49%
#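 Secreted IL-1B measured by AlphaLISA bead assay after 16 h compound exposure of THP-1 cells; compounds (final up to 57.5 uM) added 1 h before LPS (250 ng/mL) and ATP (1.25 mM) stimulation; lower signal means less secretion.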
# LDHA inh: blocks human lactate dehydrogenase A; activity change, % (values are at about 110 or 230 µM); 480,000 compounds, 0.15% hits; P00338; purified LDHA, NADH/diaphorase-resazurin fluorescence; hits give low values; AID 1347041; in the data active = activity change below about -30%; inconclusive = mostly about -25% to -30%;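 also: plate controls were DMSO wells for no effect and wells without enzyme for full effect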
#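 Human LDH5 (2 nM) was incubated with 0.06 mM NADH and 0.2 mM pyruvate for 5 min at room temperature in Tris pH 7.4. Remaining NADH was coupled through diaphorase/resazurin, and resorufin fluorescence was read at 0 and 20 min.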
# Numbers without * were called inactive; u = inconclusive; x = not tested or not shown. Unless noted, calls follow the shape of the dose curve; as a rule, active = well fitted curve in the direction sought with a large enough effect; inconclusive = small, poorly fitted or top-dose-only effect, or another doubt; inactive = no such curve, though single readings can be large; an effect the other way counts as inactive or inconclusive. Unless noted, % is scaled to controls: 0 for no effect and ±100 for the full control effect.
SMILES,TDP1 cell CPT,RORg inh,VP16 counter,DT40 TDP1 no CPT,IL1B secr inh,LDHA inh
COc1cc(C(=O)Nc2scc(-c3ccc(C)cc3)c2C(=O)O)cc(OC)c1OC,-11%,28%,-2%,0%,-18,-4
CC(C)CC(=O)Nc1cccc2c1C(=O)N(c1ccccc1)C2=O,3%,5%,-5%,3%,12,0
CCc1noc(-c2ccc(N3CCCCC3)c([N+](=O)[O-])c2)n1,u,x,x,5%,x,3
COc1cccc(NC(=O)CSc2nnc(-c3cc(C)[nH]n3)n2N)c1,-4%,-7%,-25%,3%,18,-4
CCOCCCNC(=O)CCCn1nc(C)n2c(cc3sccc32)c1=O,-20%,-26%,-6%,-10%,-22,-2
CC(=NNC(=S)N1CCCC1)c1ccccn1,-83%,x,x,-90%,77,2
CC(CSc1nc2ccccc2o1)Cn1c(N2CCOCC2)nc2c1c(=O)[nH]c(=O)n2C (configuration not stated),x,x,x,x,x,0
CC(=O)Nc1sc(C)c(C)c1C(=O)OCC(=O)Nc1cccc(C)c1,16µM*,x,x,16µM*,-59*,0
CCc1cc(CC)n(-c2nc3c(c(=O)n(CCOC)c(=O)n3C)n2C)n1,x,x,x,x,x,-4
Cc1ccc2nc3c(cc(C(=O)NCCc4ccccc4)c(=N)n3CCN3CCOCC3)c(=O)n2c1,u,6%,0%,26µM*,2,-15
O=C(CCC1N=C2c3ccccc3N=C(SCc3ccccc3Cl)N2C1=O)NCc1ccco1 (configuration not stated),u,u,-4%,18µM*,u,-10
C(=C\c1ccc2ccccc2n1)/c1ccc2ccccc2n1,13µM*,x,x,u,x,x
O=C(Nc1cccc(C(F)(F)F)c1)C1CCN(S(=O)(=O)c2ccc(N3CCCC3=O)cc2)CC1,2.6µM*,u,13µM*,2.1µM*,-19,-6
CCOC(=O)c1ccc(N2CCN(c3cc(C)ccc3C)CC2)c(NC(=O)Nc2ccccc2)c1,5.8µM*,x,x,2.9µM*,x,-3
O=C(NCCCNC(=O)c1ccccc1Br)c1nc2ccccc2c(=O)[nH]1,x,x,x,x,x,1
COc1cc(CC(=O)NC(C)c2cccs2)cc(OC)c1OC (configuration not stated),x,x,x,x,x,-4
COc1ccc(-c2cn(-c3ccc(SC(F)F)cc3)c3[n+]2CCC3)cc1OC,u,1%,-10%,18µM*,2,-2
CCOc1ccc(CCNC(=O)CCSCc2ccc(Cl)cc2)cc1OCC,u,x,x,23µM*,x,1
COc1ccccc1NS(=O)(=O)c1cc(NC(=O)c2cccnc2)ccc1N1CCCCC1,u,x,x,23µM*,u,-7
COc1ccc(C2SCC(=O)N2CCc2ccc(OC)c(OC)c2)cc1 (configuration not stated),7.3µM*,u,2.8µM*,5.2µM*,3,-2
O=C(N/N=C/c1ccc(-c2ccc(S(=O)(=O)Nc3ncccn3)cc2)o1)c1cc2ccccc2cc1O,-25%,1%,6%,-11%,14,-46*
Cc1ccccc1C1N=C2Oc3ccccc3C=C2C(=O)N1 (configuration not stated),6.5µM*,x,x,5.8µM*,-5,-1
COc1ccc(NC(=O)Nc2ccc3c(c2)C(=O)N([C@@H](C)CO)C[C@@H](C)[C@@H](CN(C)CC2CCCCC2)O3)cc1,u,x,x,23µM*,-2,1
Cc1ccc(-c2ccc(C(=O)O)s2)cc1,x,x,x,x,x,-13
Cc1ccc2c(c1)-c1nc(-c3ccccc3)cc(-c3ccccc3)c1CO2,-29%,x,x,u,x,-5
Cc1cccc(NCC(=O)NC(=O)NCc2ccccc2)c1C(N)=O,x,x,x,x,x,6
CCN1CCN(Cc2nc3c(c(=O)n(C)c(=O)n3C)n2CCOC)CC1,x,x,x,x,x,-2
O=[N+]([O-])c1ccccc1S(=O)(=O)Nc1ccccc1-n1cccn1,x,x,x,x,x,3
